In the supplement of paper PMC10338343:
± gives the standard deviation.

Columns and labels:
[1] = system: MILI (PIWIL2) piRISC loaded with piRNA #1 (26 nt); assay: pre-steady-state target cleavage rate (min^-1); guide: piRNA #1 5'p-UGAGGUAGUAGGUUGUAUAGUAUCCA; higher = faster piRNA-guided slicing of the target; details: auxiliary factor: 500 nM mouse GTSF1
Summary of the method: (§1)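 The pre-steady-state cleavage rate was obtained by Cleave-'n-Seq with a burst-and-steady-state fit. A transcribed, DNA-blocked target RNA library (0.1 nM) was mixed with 1 nM active affinity-purified piRISC carrying one synthetic guide, with or without 500 nM GTSF1 partner protein, in HEPES–potassium acetate buffer at 33 °C for 0–8 or 0–960 min. Uncleaved targets were sequenced and normalised to depth and to weakly complementary targets, with three trials pooled and k3 capped at 0.0001 min^-1.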

[2] = system: EfPiwi piRISC loaded with piRNA #1 (26 nt); assay: pre-steady-state target cleavage rate (min^-1); auxiliary factor: 500 nM Ephydatia muelleri Gtsf1; guide: piRNA #1 5'p-UGAGGUAGUAGGUUGUAUAGUAUCCA; MIWI and MILI are mouse PIWI proteins and EfPiwi is from a freshwater sponge; tags in brackets are library labels; higher = faster piRNA-guided slicing of the target
Summary of the method: as §1

Sequence | pre-steady-state target cleavage rate [1] | pre-steady-state target cleavage rate [2]
GGAGUGGAUACUAUACAACCAUCUACCUCA | 0.00432 ± 0.0024 | 0.00525 ± 0.0023
GGAGACCAUACUUACAACCUACUACCUCA | 0.0658 ± 0.012 | 0.00861 ± 0.0046
GGAGACCUUACUCAUACAACCUACUACCUCA | 0.122 ± 0.016 | 0.00389 ± 0.0032
GGAGACCUUACGAUACAACCUACUACCUCA | 0.152 ± 0.017 | 0.0548 ± 0.021
GGAGUGGAUACUAUACAACCACUACCUCA | 0.00753 ± 0.002 | 0.00771 ± 0.0031
GGAGAGGAAACUAUACAACCUACAACCUCA | 0.122 ± 0.03 | 0.00279 ± 0.0019
GGAGACGAUACUAUACAACCUACUACCUCA [g2:g24:cont:t1A] | 0.21 ± 0.018 | 0.0773 ± 0.024
GGAGAGGAUCCUAUACAACCUACUACCUCA | 0.164 ± 0.025 | 0.0886 ± 0.046
GGAGACCUAUGUAUUACAACCUACUACCUCA | 0.0187 ± 0.0046 | 0.0036 ± 0.0033
GGAGACCUAUCUAUACAUCCUAGUACCUCA | 0.0489 ± 0.012 | 0.00398 ± 0.0038
GGAGACCAUACUAUUCAACCUACUACCUGA | 0.114 ± 0.018 | 0.00313 ± 0.0026
GGAGAGGAUACUAUACAACCAACUACCUGA | 0.00399 ± 0.0021 | 0.00332 ± 0.0017
GGAGACGAUACUAUACAACCUACUACCCA | 0.107 ± 0.024 | 0.00543 ± 0.0019
GGAGACCAUACUAUACAACCUACUACCUUCA | 0.2 ± 0.018 | 0.0679 ± 0.02
GGAGACCUAUCUAUAACAACCUACUACCUCA | 0.0615 ± 0.012 | 0.00453 ± 0.0037
GGAGACCUAACUAUACAACCUACUACCUUCA | 0.14 ± 0.028 | 0.0285 ± 0.011
GGAGACGAUACAUUACAACCUACUACCUCA | 0.173 ± 0.015 | 0.00848 ± 0.0035
GGAGACGAUACUAUACAACCUAACUACCUCA | 0.0232 ± 0.0036 | 0.0045 ± 0.0021
GGAGAGGAUACUAUAGAACCUACUAGCUCA | 0.00752 ± 0.0035 | 0.00254 ± 0.0018
GGAGAGCAUACUAUACAACCUACUACCACA | 0.158 ± 0.018 | 0.00318 ± 0.0021

Sequence | pre-steady-state target cleavage rate [1] | pre-steady-state target cleavage rate [2]
GGAGACCUAACUAUACAACCUAUUACCUCA | 0.0965 ± 0.018 | 0.00738 ± 0.0043
GGAGAGGAUACAAUACAACCUACUUCCUCA | 0.0281 ± 0.0083 | 0.00257 ± 0.002
GGAGAGGAUAAUAUACAACCUACUACCUCA | 0.135 ± 0.01 | 0.00772 ± 0.0036
GGAGACCUAUCUACUACAACCUACUACCUCA | 0.0541 ± 0.0097 | 0.00749 ± 0.0039
GGAGUGGAUACUAUACAUGCUACUACCUCA | 0.109 ± 0.0081 | 0.00896 ± 0.0037
GGAGACCUAUGAACACAACCUACUACCUCA | 0.0162 ± 0.0041 | 0.00896 ± 0.0044
GGAGAGGAUACAAUACAACCUACAACCUCA | 0.115 ± 0.015 | 0.00231 ± 0.0018
GGAGUGGAUACUAUACUACCUACUACCUGA | 0.104 ± 0.013 | 0.00352 ± 0.0018
GGAGAGGAUACUAUACAACCUACCACCUCA | 0.129 ± 0.018 | 0.00459 ± 0.002
GGAGACGAUACUAUACAAGCUACUAGCUCA | 0.0998 ± 0.024 | 0.00375 ± 0.0019
GGAGACGAUACUAUACAAGCAACUACCUCA | 0.00923 ± 0.0026 | 0.0046 ± 0.003
GGAGUGGAUACUAUACAACCUACGUACCUCA | 0.118 ± 0.014 | 0.00401 ± 0.0015
GGAGAGGUUACUAUACAACCUACUACCUCA | 0.197 ± 0.014 | 0.0625 ± 0.025
GGAGUGGAUACUAAACAACCAACUACCUCA | 0.007 ± 0.0021 | 0.0031 ± 0.0017
GGAGACGAUACUUUACAAGCUACUACCUCA | 0.235 ± 0.015 | 0.00342 ± 0.0026
GGAGACCAUACUAUUCAACGUACUACCUCA | 0.019 ± 0.0049 | 0.00247 ± 0.0019
GGAGACCAUACUAUACAACGUACAACCUCA | 0.0214 ± 0.0035 | 0.00296 ± 0.0025
GGAGACCUAAGUAUACAACCUACUACCUCA | 0.0701 ± 0.0097 | 0.00697 ± 0.0037
GGAGUGGAUACUAUACAACUACUACCUCA | 0.0608 ± 0.0047 | 0.00835 ± 0.0039
GGAGACGAUACUAUACAACCUACUUCCACA | 0.0194 ± 0.0082 | 0.00373 ± 0.0021

Sequence | pre-steady-state target cleavage rate [1] | pre-steady-state target cleavage rate [2]
GGAGACCAUACUAUACACCUACUACCUCA | 0.0288 ± 0.0078 | 0.00694 ± 0.0042
GGAGUGGAUACUAUUCAACCUAGUACCUCA | 0.0485 ± 0.0085 | 0.00286 ± 0.0013
GGAGUGGAUACUAUAGAACGUACUACCUCA | 0.0156 ± 0.0021 | 0.00156 ± 0.0015
GGAGUGGAUACUAUAGAACCUACUACCUGA | 0.0453 ± 0.0088 | 0.00222 ± 0.0011
GGAGACCUUACUAUACAACCUACUACCCCA | 0.142 ± 0.021 | 0.00566 ± 0.0032
GGAGAGGAUACUAUACAACCUACUACCUUA | 0.19 ± 0.018 | 0.204 ± 0.073
GGAGUGGAUACUUUACAACCUACUACCUCA | 0.174 ± 0.0092 | 0.00658 ± 0.0035
GGAGACCAUACUAUACAACCAACUUCCUCA | 0.00585 ± 0.003 | 0.00509 ± 0.0046
GGAGUGGAUUCUAUACAACCUAGUACCUCA | 0.0634 ± 0.011 | 0.00168 ± 0.0013
GGAGACGAUACUAUACAAGGUACUACCUCA | 0.0884 ± 0.013 | 0.00393 ± 0.0023
GGAGUGGAUACUAUACAACCUACUACUCA | 0.0385 ± 0.0084 | 0.00563 ± 0.0029
GGAGUGCAUACUAUACAACCUUCUACCUCA | 0.00996 ± 0.002 | 0.00467 ± 0.0029
GGAGACCAAACUAUACAACCUACUACCUCA | 0.131 ± 0.036 | 0.0177 ± 0.0063
GGAGACGAUACUAUACAACCUACUACCUA | 0.151 ± 0.018 | 0.104 ± 0.038
GGAGUGGAUACUAUACAACCUACUACAUCA | 0.0416 ± 0.0072 | 0.00707 ± 0.0031
GGAGAGGAUCACUAUACAACCUACUACCUCA | 0.086 ± 0.019 | 0.00867 ± 0.0051
GGAGACGAUACAAUACAUCCUACUACCUCA | 0.312 ± 0.016 | 0.00286 ± 0.0019
GGAGACCUUACUAUACAACCAACUACCUCA | 0.00455 ± 0.0024 | 0.00528 ± 0.003
GGAGACCUAUCUAUACAACCUACUACCUCG [g2:g20:cont:t1G] | 0.11 ± 0.012 | 0.061 ± 0.024
GGAGUGGCUACUAUACAACCUACUACCUCA | 0.19 ± 0.012 | 0.0198 ± 0.0079
